Screens: PubChem BioAssay, National Center for Advancing Translational Sciences (NCATS)
HT1080 IDH1KD tx: qHTS for induction of synthetic lethality in tumor cells producing 2HG: qHTS for the HT-1080-IDH1KD cell line; HT-1080 IDH1 knockdown viability, ATP luminescence, 48 h; 2% of 360,000 active; Potency, µM (top dose mostly 46.1 µM), for inactives: at the top dose activity, negative = toxicity, most hits filed as cytotoxic; AID 686971, 2013;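 also: potency is read from the fitted curve at half-maximal effect; 0% = DMSO wells and -100% = cell-free medium wells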
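CellTiter-Glo luminescence after 48 h compound exposure at 37 degrees C of IDH1-knockdown HT-1080 cells in 5% FBS RPMI. %Activity scaled between DMSO wells and cell-free media wells, with curves fitted and assigned curve classes.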
TDP1 cell noCPT: qHTS for Inhibitors of human tyrosyl-DNA phosphodiesterase 1 (TDP1): qHTS in cells in absence of CPT; DT40 Tdp1-/- hTDP1 cells, no CPT, ATP luminescence, 48 h; 15% of 420,000 active; Potency, µM (doses to about 46.2 µM), inactives show at the highest dose activity change, negative = growth inhibition, hits mostly inhibitors; also: potency is read from the fitted curve at half-maximal effect; nearly all actives have a fitted effect of over 55% in size
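A cellular qHTS used chicken DT40 cells lacking endogenous Tdp1 but carrying stably transfected human TDP1. Compounds were applied without camptothecin, and cell growth kinetics were judged by ATP-dependent luminescence after ≥48 hr.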
HT1080-NT tox: qHTS for induction of synthetic lethality in tumor cells producing 2HG: qHTS for the HT-1080-NT fibrosarcoma cell line; HT-1080-NT fibrosarcoma viability, CellTiter-Glo ATP luminescence, 48 h; 1.6% of 360,000 active; Potency, µM (highest dose often 46.1 µM), inactives show at the top dose activity, negative = less viability, actives largely listed as cytotoxic;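 also: NT is the 2HG producing partner of a matched IDH1 knockdown line; potency is read from the fitted curve at half-maximal effect; 0% = DMSO-treated cells and -100% = media-only wells without cells; nearly all actives have a fitted effect of over 55% in size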
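Toxicity toward the 2HG-producing NT line was scored as %Activity, normalised to DMSO and no-cell wells, from CellTiter-Glo luminescence after 48 hours' treatment.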
IL1B secr inh: qHTS for Inhibitors of Inflammasome Signaling: IL-1-beta AlphaLISA Primary Screen. THP-1 LPS/ATP IL-1B secretion, AlphaLISA, 16 h; active compounds read low. activity change, % at 57.5 µM. 4.7% of 360,000 active; in the data active = activity change below about -50%; inconclusive = mostly about -30% to -49%
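THP-1 cells pretreated 1 hr with compounds (up to 57.5 uM final), then stimulated with LPS (250 ng/mL final) plus ATP (1.25 mM final); secreted IL-1B measured by AlphaLISA after 16 hr, decreased signal indicating inhibition.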
TDP1 cell CPT: qHTS for Inhibitors of human tyrosyl-DNA phosphodiesterase 1 (TDP1): qHTS in cells in presence of CPT; 12% of 420,000 active; Potency, µM (highest dose often 46.2 µM), inactives show at the highest dose activity change, negative = growth inhibition, hits mostly inhibitors; chicken DT40 Tdp1-/-;hTDP1 cells + 20 nM CPT, ATP luminescence, 48 h; AID 686979, 2013; also: potency is read from the fitted curve at half-maximal effect; nearly all actives have a fitted effect of over 55% in size
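Chicken DT40 Tdp1-/- cells complemented with human TDP1, 400 cells/well, exposed to compounds plus 20 nM camptothecin for at least 48 h at 37 C; viability read as ATP content by CellTiter-Glo luminescence.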
* marks the source's active call; other numbers are inactive results; ? = inconclusive; . = no result shown; [ ] = another dose, or the depositor's remark. Most compounds without a hit are left out; they make up all but 19% or so of the library. Unless noted, calls follow the shape of the dose curve; as a rule, active = well fitted curve in the direction sought with a large enough effect; inconclusive = small, poorly fitted or top-dose-only effect, or another doubt; inactive = no such curve, though single readings can be large; an effect the other way counts as inactive or inconclusive. Unless noted, % is scaled to controls: 0 for no effect and ±100 for the full control effect.

SMILES	HT1080 IDH1KD tx	TDP1 cell noCPT	HT1080-NT tox	IL1B secr inh	TDP1 cell CPT
COc1cccc(-c2noc(CCCC(=O)Nc3ccc(C(N)=O)cc3)n2)c1	14%	?	-5%	89	?
CC(C)(C)C(=O)Nc1cccc(-c2nc3ccccc3[nH]2)c1	1%	?	-3%	-13	?
Cc1ccc2nsnc2c1NC(=O)c1ccc([N+](=O)[O-])o1	?	23µM*	-14%	-92*	?
O=C1CC(C2CCCO2)C(=O)N1Cc1ccccc1 (stereo not given)	-1%	-15%	1%	18	-10%
Cc1ccc(NC(=O)CSc2ccc(-c3ccccn3)nn2)cc1	?	?	?	122	?
O=C(c1ccccc1)c1ccc(OCCCN2CCCCC2)cc1	1%	-23%	-4%	-59*	-16%
CCN(CC)CCCN(C(=O)c1cccc(C)c1)c1nc(-c2ccc(OC)cc2)cs1	?	7.3µM*	-29%	-50*	-59%
O=C1CCN(CCc2ccccc2)CCN1CCSc1ccccc1	-7%	?	1%	-10	?
CCCCn1nnnc1C(c1ccccc1)N1CCN(c2cc(C)ccc2C)CC1 (stereo not given)	?	?	-23%	-4	?
O=C(CSc1nnc(-c2ccccc2)c(-c2ccccc2)n1)N1CCc2ccccc21	6%	?	1%	5	16µM*
Cc1cc(C(=O)OCC(=O)NC(=O)c2cccn2C)c2ccccc2n1	0%	1%	7%	0	2%
Cc1cccc(-n2ncc3c2CCCC3NC(=O)C2(C(N)=O)CC2)c1C (stereo not given)	?	?	-14%	12	10µM*
CCCC(NC(=O)C(C)NC(=O)CO/N=C1\C=C2CCC3C4CCC(C(C)=O)[C@@]4(C)CCC3[C@@]2(C)CC1)C(=O)O (stereo not given in full)	23%	1%	7%	-4	3%
COc1ccc(Br)cc1CSC(=N)N	-16%	?	-15%	-88*	?
COc1ccc(CCNC(=O)CN2CCN(c3cccc(C(F)(F)F)c3)CC2)cc1	-20%	?	-14%	0	?
O=C(O)c1ccc(S(=O)(=O)NCC2CCCO2)cc1 (stereo not given)	-1%	7%	9%	6	17%
CC(C)c1ccc(C(=O)N2CCCCC2c2cc(C(=O)NCc3cccnc3)no2)cc1 (stereo not given)	0%	?	0%	4	?
Cc1cccc2[nH]cc(/C=C3/C=Nc4ccccc43)c12	.	4µM*	.	.	7.9µM*
CCCOC(=O)c1ccc(OCC(O)Cn2c(C)nc3ccccc32)cc1 (stereo not given)	-17%	2.6µM*	2%	33	2.6µM*
COc1ccc(CCC(=O)Nc2cccc(S(=O)(=O)N(C)C)c2)cc1OC	6%	-50%	3%	12	1%
CCC(C(=O)NCc1ccccn1)n1c2ccccc2c2nc(=O)cc(C)n21 (stereo not given)	3%	2%	3%	24	?
COc1ccc(CNc2oc(/C=C/c3cccc(OC)c3)nc2C#N)cc1	.	23µM*	.	.	23µM*
CCCCCNc1nc(N2CCCC2)c2c(c1C#N)CCN(C)C2	?	23µM*	29µM*	-51*	23µM*
CCN(CC)c1ncnc2c1cnn2C	0%	-27%	14%	3	-17%
CCOc1ccc(CNS(=O)(=O)c2cc(-c3cc(C)no3)ccc2OC)cc1OC	1%	7%	3%	31	-2%
O=C(c1cccn2c(=O)c3ccc(Cl)cc3nc12)N1CCN(Cc2ccc3c(c2)OCO3)CC1	3%	18µM*	10%	-26	?
CCOC(=O)c1csc(-c2ccc(OC)c(OC)c2)n1	14%	6%	-1%	-18	23%
